Results as given in PubChem BioAssay (Tox21).
Values joined by “and” are separate entries in the source; they are usually repeats but may differ in a detail not shown here. Equal values may be shown once. Inconclusive results are not listed. Entries that show only a call come without a potency. Active and inactive are the calls of the source. Calls follow the shape of the full dose curve.

Biological target: Thyrotropin receptor (Homo sapiens) (UniProt P16473)
Test: qHTS assay to identify small molecule antagonists of the thyroid stimulating hormone receptor (TSHR) signaling pathway (AID 1259385); also: nearly all actives have a fitted effect of over 20% in size
Settings: TSHR-HEK293 cAMP HTRF, TSH-stimulated antagonist mode; series mostly up to 92.4 µM; activity change, negative = inhibition: at the top concentration
Procedure, shortened: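 TSHR-HEK293 cells (800/well) plated 18 h, then compounds with Ro20-1724 and TSH at 1.5 ng/mL final, 30 min at room temperature. cAMP quantified by HTRF (cAMP-d2/anti-cAMP-cryptate, 1 h); 15 concentrations in triplicate.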
Potency is read from the fitted curve at half-maximal effect.

Sequence of Thyrotropin receptor (Homo sapiens) (P16473 whole entry, looked up): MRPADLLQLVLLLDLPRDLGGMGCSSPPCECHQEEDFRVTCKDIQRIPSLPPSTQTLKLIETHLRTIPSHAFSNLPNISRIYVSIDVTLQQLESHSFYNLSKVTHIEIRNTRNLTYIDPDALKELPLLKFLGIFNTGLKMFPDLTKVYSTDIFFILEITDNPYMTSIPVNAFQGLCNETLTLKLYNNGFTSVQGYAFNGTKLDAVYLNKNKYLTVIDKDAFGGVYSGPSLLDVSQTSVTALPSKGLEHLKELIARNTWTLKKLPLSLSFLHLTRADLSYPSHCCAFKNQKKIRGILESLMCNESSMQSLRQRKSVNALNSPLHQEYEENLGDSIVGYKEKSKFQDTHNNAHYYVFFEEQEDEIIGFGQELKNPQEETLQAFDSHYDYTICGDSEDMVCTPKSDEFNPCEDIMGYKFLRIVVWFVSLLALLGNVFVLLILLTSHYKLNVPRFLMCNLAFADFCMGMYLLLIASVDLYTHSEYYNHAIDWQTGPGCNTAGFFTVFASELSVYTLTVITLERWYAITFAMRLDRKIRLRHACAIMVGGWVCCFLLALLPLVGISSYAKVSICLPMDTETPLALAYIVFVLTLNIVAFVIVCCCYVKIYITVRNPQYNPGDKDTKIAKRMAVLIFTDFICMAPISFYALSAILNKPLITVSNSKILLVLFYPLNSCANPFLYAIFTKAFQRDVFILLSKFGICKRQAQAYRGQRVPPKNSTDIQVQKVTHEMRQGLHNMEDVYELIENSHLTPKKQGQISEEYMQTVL

SMILES	Potency	activity change, negative = inhibition
N#CCCCCC#N	inactive	–
O=S(=O)(O)C(F)(F)C(F)(F)C(F)(F)C(F)(F)C(F)(F)C(F)(F)C(F)(F)C(F)(F)F	inactive	–
CC(C)(C#N)N=NC(C)(C)C#N	inactive	–
O=[N+]([O-])c1ccc(Cl)c([N+](=O)[O-])c1	inactive	–
Clc1ccc(C(Cl)(Cl)Cl)cc1	inactive	–
CC(C)=CC1C(C(=O)OCN2C(=O)C3=C(CCCC3)C2=O)C1(C)C (stereo not given)	inactive	–
C[N+](C)(C)C	inactive	–
CCCCOCC1CO1 (stereo not given)	inactive	–
ClCC(Cl)CCl	inactive	–
CCCCOCCOC(C)=O	inactive	–
COP(=S)(OC)Oc1ccc(S(=O)(=O)N(C)C)cc1	inactive	–
CCC(=O)Nc1ccc(Cl)c(Cl)c1	inactive	–
CCC[CH2][Sn]([Cl])([CH2]CCC)[CH2]CCC	12.2 µM (active)	–
ClC(Cl)=C(Cl)C(Cl)=C(Cl)Cl	inactive	–
CCCCC(C#N)(Cn1cncn1)c1ccc(Cl)cc1 (stereo not given)	60.9 µM (active) and 54.5 µM (active)	–
O=NN(c1ccccc1)c1ccccc1	inactive	–
O=C1Nc2ccc(Cl)cc2C(c2ccccc2)=NC1O (stereo not given)	inactive	–
CC1CC(=O)O1 (stereo not given)	inactive	–
CNC(=S)S	inactive	–
C[C@]12CC[C@H]3[C@@H](CCC4=CC(=O)CC[C@@H]43)[C@@H]1CC[C@@H]2O	inactive	–
c1ccc(C2CO2)cc1 (stereo not given)	inactive	–
CC(C)(c1ccccc1)c1ccc(O)c(C(C)(C)c2ccccc2)c1	–	-0.162% (inactive)
O=C(O)c1nn(Cc2ccc(Cl)cc2Cl)c2ccccc12	inactive	–
CC(C)(c1ccc(OCC2CO2)cc1)c1ccc(OCC2CO2)cc1 (stereo not given)	–	-2.83% (inactive)
C[C@]12CCC(=O)C=C1CC[C@@H]1[C@@H]2CC[C@@]2(C)[C@H]1CC[C@]2(C)O	inactive	–
